From the supplement of paper PMC11732987, “Enantioselective OTUD7B fragment discovery through chemoproteomics screening and high-throughput optimisation” (Communications Chemistry, 2025)
A number with no mark means an inactive call.

What was measured:
Experiment in all cases: log2 ratio of Biotin-Ahx-Ub-VS probe labelling (fragment/DMSO); higher = less target engagement (more negative = stronger competition), active = hit call of the paper (q ≤ 0.05, log2 ratio ≤ -1)
Conditions in all cases: compound concentration: 200 uM; treatment time: 3 h
[1] = molecular target: T1, OTUD6B (UniProt Q8N6M0)
T1 sequence (whole entry): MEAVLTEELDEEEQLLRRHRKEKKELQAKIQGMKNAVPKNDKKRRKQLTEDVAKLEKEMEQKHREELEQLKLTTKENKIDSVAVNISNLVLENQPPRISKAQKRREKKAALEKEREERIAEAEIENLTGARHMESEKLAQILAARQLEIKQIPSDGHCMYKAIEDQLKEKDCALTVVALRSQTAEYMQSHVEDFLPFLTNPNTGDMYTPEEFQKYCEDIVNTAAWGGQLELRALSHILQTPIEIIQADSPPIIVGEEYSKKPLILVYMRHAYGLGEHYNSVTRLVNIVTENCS
Method in brief: (§1)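 The table lists average log2 ratios of fragment over vehicle, from an unpaired t-test on global-median-normalised Spectronaut label-free quantities. Proteins with ≥2 unique peptides were used. Samples were HEK293T lysate (495 µg) treated in triplicate with fragment at 200 µM or vehicle for 3 h, then with Biotin-Ahx-Ub-VS (0.5 µM final) for 1 h, with labelled DUBs NeutrAvidin-enriched and run by diaPASEF LC-MS/MS.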

[2] = molecular target: T2, OTUD7B (UniProt Q6GQQ9)
T2 sequence (whole entry): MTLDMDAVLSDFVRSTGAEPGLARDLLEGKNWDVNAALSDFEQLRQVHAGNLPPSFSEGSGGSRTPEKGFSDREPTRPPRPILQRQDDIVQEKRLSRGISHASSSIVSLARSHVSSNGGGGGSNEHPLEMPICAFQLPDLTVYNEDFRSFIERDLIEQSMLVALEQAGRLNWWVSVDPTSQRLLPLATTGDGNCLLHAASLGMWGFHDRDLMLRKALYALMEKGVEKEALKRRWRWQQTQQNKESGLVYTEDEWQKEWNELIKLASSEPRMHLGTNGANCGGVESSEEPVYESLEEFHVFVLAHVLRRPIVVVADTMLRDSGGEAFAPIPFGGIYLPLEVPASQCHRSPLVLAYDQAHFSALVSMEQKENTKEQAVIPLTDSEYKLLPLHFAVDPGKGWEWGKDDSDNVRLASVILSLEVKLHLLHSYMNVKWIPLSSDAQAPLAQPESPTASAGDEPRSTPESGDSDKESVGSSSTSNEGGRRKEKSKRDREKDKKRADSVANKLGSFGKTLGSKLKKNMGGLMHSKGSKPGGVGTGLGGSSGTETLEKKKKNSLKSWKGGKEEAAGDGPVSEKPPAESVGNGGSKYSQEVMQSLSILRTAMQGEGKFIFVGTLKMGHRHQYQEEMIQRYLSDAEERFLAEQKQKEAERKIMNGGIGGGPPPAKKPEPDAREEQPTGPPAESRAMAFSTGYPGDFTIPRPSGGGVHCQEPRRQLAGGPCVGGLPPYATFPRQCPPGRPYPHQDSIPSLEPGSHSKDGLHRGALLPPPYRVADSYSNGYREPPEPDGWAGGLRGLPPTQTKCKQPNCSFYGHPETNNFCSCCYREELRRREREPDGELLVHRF
Method in brief: as §1

[3] = molecular target: PRPF8 (UniProt Q6P2Q9)
Method in brief: as §1

[4] = molecular target: T3, PSMD7 (UniProt P51665)
T3 sequence (whole entry): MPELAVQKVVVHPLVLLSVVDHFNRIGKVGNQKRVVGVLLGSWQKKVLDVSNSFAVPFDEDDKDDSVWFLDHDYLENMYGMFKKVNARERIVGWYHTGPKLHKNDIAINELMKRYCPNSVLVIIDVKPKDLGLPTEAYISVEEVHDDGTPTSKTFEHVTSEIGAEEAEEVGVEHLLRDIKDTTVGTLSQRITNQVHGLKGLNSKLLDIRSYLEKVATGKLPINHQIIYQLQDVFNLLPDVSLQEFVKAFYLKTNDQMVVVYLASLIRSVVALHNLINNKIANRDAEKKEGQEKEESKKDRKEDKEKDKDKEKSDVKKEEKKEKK
Method in brief: as §1

[5] = molecular target: UCHL1 (UniProt P09936)
Method in brief: as §1

[6] = molecular target: T4, UCHL3 (UniProt P15374)
T4 sequence (whole entry): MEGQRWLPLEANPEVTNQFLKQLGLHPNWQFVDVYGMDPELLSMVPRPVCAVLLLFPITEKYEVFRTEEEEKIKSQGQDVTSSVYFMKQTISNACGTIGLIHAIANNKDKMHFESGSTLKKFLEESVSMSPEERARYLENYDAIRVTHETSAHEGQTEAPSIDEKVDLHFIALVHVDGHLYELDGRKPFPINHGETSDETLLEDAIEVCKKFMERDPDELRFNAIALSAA
Method in brief: as §1

[7] = molecular target: T5, UCHL5 (UniProt Q9Y5K5)
T5 sequence (whole entry): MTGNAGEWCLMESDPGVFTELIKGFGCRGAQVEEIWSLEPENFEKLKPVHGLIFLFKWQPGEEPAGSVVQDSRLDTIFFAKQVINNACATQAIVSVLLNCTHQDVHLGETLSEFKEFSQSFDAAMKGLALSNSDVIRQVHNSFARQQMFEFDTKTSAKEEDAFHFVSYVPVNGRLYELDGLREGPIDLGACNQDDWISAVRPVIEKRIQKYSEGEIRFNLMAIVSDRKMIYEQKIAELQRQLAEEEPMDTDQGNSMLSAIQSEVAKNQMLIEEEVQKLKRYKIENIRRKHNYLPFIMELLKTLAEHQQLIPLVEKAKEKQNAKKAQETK
Method in brief: as §1

[8] = molecular target: USP10 (UniProt Q14694)
Method in brief: as §1

[9] = molecular target: T6, USP15 (UniProt Q9Y4E8)
T6 sequence (whole entry): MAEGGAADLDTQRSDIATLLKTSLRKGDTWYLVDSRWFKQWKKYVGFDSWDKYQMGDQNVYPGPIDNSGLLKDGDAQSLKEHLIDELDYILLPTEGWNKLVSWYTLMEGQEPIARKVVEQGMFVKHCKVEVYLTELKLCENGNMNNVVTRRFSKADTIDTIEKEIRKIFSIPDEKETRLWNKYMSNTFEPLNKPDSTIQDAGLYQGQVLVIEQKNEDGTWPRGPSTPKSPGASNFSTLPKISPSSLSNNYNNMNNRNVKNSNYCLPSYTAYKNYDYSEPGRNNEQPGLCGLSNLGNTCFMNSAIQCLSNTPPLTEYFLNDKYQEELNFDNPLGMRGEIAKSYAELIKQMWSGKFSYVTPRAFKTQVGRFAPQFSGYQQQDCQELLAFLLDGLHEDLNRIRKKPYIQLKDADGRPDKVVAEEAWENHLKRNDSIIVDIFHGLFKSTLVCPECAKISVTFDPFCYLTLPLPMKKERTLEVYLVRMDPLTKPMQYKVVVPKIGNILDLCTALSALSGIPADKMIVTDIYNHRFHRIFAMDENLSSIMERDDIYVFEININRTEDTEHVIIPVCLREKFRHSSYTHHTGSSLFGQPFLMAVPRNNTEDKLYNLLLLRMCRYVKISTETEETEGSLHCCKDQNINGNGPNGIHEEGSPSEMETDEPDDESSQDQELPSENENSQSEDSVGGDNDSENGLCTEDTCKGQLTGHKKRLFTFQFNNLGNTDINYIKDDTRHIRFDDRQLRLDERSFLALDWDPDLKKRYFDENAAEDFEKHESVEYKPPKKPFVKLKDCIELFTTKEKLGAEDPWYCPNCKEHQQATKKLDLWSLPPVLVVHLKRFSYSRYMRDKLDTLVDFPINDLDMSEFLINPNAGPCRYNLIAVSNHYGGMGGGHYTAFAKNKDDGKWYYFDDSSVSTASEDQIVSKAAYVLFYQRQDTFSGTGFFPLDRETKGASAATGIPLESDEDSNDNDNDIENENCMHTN
Method in brief: as §1

[10] = molecular target: USP16 (UniProt Q9Y5T5)
Method in brief: as §1

Sequence of UCHL1 (P09936 whole entry, looked up): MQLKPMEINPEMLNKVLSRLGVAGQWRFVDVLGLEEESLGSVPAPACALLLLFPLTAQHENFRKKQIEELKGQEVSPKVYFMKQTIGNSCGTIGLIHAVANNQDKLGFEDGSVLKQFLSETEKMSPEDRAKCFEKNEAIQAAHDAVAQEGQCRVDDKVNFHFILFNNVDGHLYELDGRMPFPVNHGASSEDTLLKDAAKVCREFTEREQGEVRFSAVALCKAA
Sequence of USP10 (Q14694 whole entry): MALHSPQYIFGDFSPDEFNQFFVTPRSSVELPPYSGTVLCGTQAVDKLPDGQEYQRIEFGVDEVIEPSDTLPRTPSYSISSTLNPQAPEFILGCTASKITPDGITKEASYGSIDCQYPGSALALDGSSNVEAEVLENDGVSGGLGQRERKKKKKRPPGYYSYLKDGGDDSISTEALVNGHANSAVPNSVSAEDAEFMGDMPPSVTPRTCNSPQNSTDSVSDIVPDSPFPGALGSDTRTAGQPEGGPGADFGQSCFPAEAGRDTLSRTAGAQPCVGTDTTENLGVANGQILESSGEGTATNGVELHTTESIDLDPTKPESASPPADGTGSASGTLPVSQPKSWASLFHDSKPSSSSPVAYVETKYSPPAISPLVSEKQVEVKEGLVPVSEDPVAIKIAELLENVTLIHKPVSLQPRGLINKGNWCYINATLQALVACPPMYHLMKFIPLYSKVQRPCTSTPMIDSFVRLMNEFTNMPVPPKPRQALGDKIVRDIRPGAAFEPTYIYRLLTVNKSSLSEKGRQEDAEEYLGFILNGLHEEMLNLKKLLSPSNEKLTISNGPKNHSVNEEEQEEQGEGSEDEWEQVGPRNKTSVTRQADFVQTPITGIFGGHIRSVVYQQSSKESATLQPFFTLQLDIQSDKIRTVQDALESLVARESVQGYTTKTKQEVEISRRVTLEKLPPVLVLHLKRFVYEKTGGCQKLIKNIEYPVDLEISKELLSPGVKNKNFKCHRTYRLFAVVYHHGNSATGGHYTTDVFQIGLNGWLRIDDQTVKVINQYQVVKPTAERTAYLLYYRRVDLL
Sequence of USP16 (Q9Y5T5 whole entry, looked up): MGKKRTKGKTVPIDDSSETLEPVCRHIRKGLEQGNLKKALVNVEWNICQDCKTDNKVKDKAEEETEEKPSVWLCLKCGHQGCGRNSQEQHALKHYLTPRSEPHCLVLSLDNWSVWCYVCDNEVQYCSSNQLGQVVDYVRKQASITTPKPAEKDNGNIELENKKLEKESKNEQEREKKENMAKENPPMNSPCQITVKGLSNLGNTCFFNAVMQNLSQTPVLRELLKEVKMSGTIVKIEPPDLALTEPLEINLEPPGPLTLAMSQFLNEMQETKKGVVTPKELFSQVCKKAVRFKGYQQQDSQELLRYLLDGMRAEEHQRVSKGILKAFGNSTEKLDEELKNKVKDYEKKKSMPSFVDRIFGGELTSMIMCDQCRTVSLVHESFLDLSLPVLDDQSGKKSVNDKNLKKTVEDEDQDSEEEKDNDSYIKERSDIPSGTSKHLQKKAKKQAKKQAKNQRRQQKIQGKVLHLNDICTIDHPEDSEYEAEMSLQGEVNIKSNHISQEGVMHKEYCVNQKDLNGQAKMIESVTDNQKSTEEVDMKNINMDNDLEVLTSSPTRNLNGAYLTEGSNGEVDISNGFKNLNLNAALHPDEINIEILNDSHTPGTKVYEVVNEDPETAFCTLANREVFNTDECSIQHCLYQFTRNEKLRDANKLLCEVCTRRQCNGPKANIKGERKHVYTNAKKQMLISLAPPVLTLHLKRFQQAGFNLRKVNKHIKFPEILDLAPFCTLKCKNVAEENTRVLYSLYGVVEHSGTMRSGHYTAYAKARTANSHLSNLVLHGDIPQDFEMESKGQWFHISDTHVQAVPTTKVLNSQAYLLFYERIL

O=C(CCl)NCc1cccc(N2CCCC2=O)c1
log2 ratio of Biotin-Ahx-Ub-VS probe labelling [1]: 0.058 | log2 ratio of Biotin-Ahx-Ub-VS probe labelling [2]: -0.585 | log2 ratio of Biotin-Ahx-Ub-VS probe labelling [3]: -0.0281 | log2 ratio of Biotin-Ahx-Ub-VS probe labelling [4]: -0.0566 | log2 ratio of Biotin-Ahx-Ub-VS probe labelling [5]: -0.979 | log2 ratio of Biotin-Ahx-Ub-VS probe labelling [6]: 0.302 | log2 ratio of Biotin-Ahx-Ub-VS probe labelling [7]: -0.112 | log2 ratio of Biotin-Ahx-Ub-VS probe labelling [8]: 0.0755 | log2 ratio of Biotin-Ahx-Ub-VS probe labelling [9]: 0.049 | log2 ratio of Biotin-Ahx-Ub-VS probe labelling [10]: -1 (active)
